# Most compounds without a hit are left out; they make up all but 1.1% or so of the library.
# Ec RNAP inh: E. coli RNAP inhibitors, biochemical; E. coli RNA polymerase, fluorescence transcription assay; DNA-directed RNA polymerase subunit beta (Escherichia coli (strain K12)), P0A8V2; 0.2% of 62,000 active; inhibition, %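 (tested at 10 µM)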; in the data active = inhibition above about 20%;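 note: 0% = enzyme without compound and 100% = no enzyme blank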
# Hsp90 block: tumor Hsp90 inhibitors, primary screen, cell lysate, fluorescence polarization, NCI-N417 lysate. Cy3B-geldanamycin FP displacement. inhibition, % at 30 µM. 0.35% of 64,000 active;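 active = inhibition above 50%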;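 note: 0% = tracer plus lysate wells and 100% = tracer alone without lysate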
# HePTP inhibitor: inhibitors of human HePTP phosphatase, primary screen, biochemical, absorbance, leukemia target; recombinant HePTP phosphatase activity, OD absorbance; inhibition, % at 20 µM; 0.64% of 110,000 active; AID 521, 2006; in the data active = inhibition above about 50%;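 note: plate controls were vehicle for no effect and reference inhibitor for full effect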
# HER2 expr 66K: inhibitors of Her2 protein expression, primary screen, SKBR-3 cells, AlphaScreen, 66K library; 0.69% of 65,000 active; HER2 level % of control, % at 10 µM; SKBR-3 HER2 protein level, 18-24 h; active compounds read low; Receptor tyrosine-protein kinase erbB-2 (Homo sapiens), P04626;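 active = HER2 level under 5% of the carrier-only control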;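 note: 100% = DMSO carrier and 0% = 500 nM PU-H71 HSP90 inhibitor; lower value means stronger loss of Her2 protein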
# Target sequence (P04626 whole entry, looked up): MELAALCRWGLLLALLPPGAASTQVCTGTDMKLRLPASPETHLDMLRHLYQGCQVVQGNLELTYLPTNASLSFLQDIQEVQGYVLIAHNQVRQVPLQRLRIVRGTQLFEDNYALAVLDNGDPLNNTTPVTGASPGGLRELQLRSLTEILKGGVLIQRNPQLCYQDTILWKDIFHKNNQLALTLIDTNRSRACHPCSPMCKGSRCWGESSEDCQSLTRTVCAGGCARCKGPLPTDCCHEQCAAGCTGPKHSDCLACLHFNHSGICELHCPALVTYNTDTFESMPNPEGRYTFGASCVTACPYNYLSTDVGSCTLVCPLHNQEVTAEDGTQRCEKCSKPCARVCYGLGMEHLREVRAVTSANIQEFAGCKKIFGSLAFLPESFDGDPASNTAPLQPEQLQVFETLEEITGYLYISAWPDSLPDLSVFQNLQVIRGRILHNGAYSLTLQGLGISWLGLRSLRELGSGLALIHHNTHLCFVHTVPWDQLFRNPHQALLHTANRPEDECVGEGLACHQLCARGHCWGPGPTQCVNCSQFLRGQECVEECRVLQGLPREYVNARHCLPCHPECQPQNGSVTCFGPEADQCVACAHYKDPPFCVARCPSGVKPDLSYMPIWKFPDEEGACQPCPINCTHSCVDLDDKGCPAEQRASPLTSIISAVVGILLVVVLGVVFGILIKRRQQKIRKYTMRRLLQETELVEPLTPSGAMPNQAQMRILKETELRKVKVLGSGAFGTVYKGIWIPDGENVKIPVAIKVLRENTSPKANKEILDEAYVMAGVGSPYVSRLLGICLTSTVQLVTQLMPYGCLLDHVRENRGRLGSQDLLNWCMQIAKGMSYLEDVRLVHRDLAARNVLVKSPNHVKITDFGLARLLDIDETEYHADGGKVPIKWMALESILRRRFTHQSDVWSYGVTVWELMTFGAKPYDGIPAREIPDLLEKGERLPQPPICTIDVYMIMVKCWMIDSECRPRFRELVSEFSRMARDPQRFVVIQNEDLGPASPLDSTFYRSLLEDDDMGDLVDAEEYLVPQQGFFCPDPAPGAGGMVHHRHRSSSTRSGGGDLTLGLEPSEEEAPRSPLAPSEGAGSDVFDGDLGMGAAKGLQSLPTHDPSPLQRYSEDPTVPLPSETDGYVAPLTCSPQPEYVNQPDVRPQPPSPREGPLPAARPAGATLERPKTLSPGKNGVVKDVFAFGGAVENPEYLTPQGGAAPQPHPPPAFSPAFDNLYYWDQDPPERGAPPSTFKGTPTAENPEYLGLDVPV
# TNAP act DEA: human TNAP enzyme activators, primary screen, biochemical, luminescent, intermediate phosphate acceptor level; Alkaline phosphatase, tissue-nonspecific isozyme (Homo sapiens), P05186; purified TNAP, CDP-star luminescence, 100 mM DEA, 30 min; active compounds read high; scale: 0 levamisole-inhibited, 1 vehicle-only enzyme; activation factor at 20 µM; 64,000 tested, under 10 active;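 active = activation factor of at least 2 at 20 µM, relative to controls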
# MT1-MMP txn act: MT1-MMP promoter reporter activation – cell-based, luciferase luminescence, primary screen | HT1080 MT1-MMP promoter luciferase reporter, overnight; active compounds read high | activation factor at 10 µM | 0.16% of 86,000 active;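 active = activation factor of at least 2 for MT1-MMP transcription at 10 µM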
# * = called active by the depositor; nt = no result shown; ! = a repeat was not active.
SMILES,Ec RNAP inh,Hsp90 block,HePTP inhibitor,HER2 expr 66K,TNAP act DEA,MT1-MMP txn act
CCCCNc1c2c3c(cccc3n(C)c1=O)C(=O)c1ccccc1-2,nt,nt,nt,nt,nt,1.4
COC(=O)CSc1cc(SCC(=O)OC)c(C#N)c(SCC(=O)OC)c1,4,-2,5,2.9*,0.9,0.9
O=C(CC1S/C(=N\N=C\c2ccccc2)NC1=O)Nc1ccccc1F (stereo unspecified),nt,nt,0,nt,nt,nt
O=C(NCCO)/C(=C\c1cccc(Br)c1)NC(=O)c1ccccc1,nt,nt,-2,nt,nt,nt
COc1ccc(N2C(=O)CC(N3CCC(O)CC3)C2=O)cc1 (stereo unspecified),nt,nt,-1,nt,nt,nt
Cn1cc(C(=O)NC2CCCCC2)c(=O)c2cc(S(=O)(=O)N3CCCC3)ccc21,-5,1,-3,-4.8*,1,1.2
CCOc1cc(/C=C2/C(=N)N3N=C(CC)SC3=NC2=O)ccc1OC(=O)c1cccc([N+](=O)[O-])c1,nt,nt,103*,nt,nt,nt
Cc1ccc2oc(-c3ccccc3N)nc2c1,nt,nt,7,nt,nt,nt
CN(C)S(=O)(=O)c1ccc(N2CCOCC2)nc1,4,0,3,94,1,1.2
COc1cc(Br)c(/C=C2\C(=O)N(c3cccc(C(=O)O)c3)N=C2C)cc1OC,nt,nt,77*,nt,nt,nt
CCOP(=O)(OCC)C(Nc1cccc(C(F)(F)F)c1)c1cc(Cl)cc(Cl)c1OC (stereo unspecified),nt,nt,-2,nt,nt,nt
Cc1ccc(C(C)C)c(OCC(=O)N/N=C/c2ccc(C(=O)O)cc2)c1,nt,nt,4,nt,nt,nt
CCc1c(C)nc2[nH]nc(-c3cccc(-c4n[nH]c5nc(C)c(CC)c(=O)n45)n3)n2c1=O,nt,nt,8,nt,nt,nt
O=C(CN(Cc1ccccc1)S(=O)(=O)c1ccccc1)Nc1ccc(Oc2ccccc2)cc1,nt,nt,0,nt,nt,nt
CCc1ccc(/C=C2/C(=O)NC(=O)N(c3cccc(C)c3)C2=O)cc1,nt,nt,9,nt,nt,nt
CC(C)NCC(O)Cn1c2c(c3ccccc31)CCc1c-2cnn1-c1ccccc1 (stereo unspecified),4,-3,-3,-16*,0.9,0.9
CC1CN(C2CCN(S(=O)(=O)c3ccccc3)CC2)CC(C)O1 (stereo unspecified),22*,-3,5,116,0.9,1.1
CC(C)C[C@H](NC(=O)OC(C)(C)C)c1nnc(SCc2ccccc2)o1,nt,nt,nt,nt,nt,1.2
CCOc1ccc(-c2nnc(-c3ccco3)o2)cc1OCC,8,2,9,79,0.9,2.1*
O=C1C=CC(=O)N1c1ccc([N+](=O)[O-])cc1Br,nt,nt,8,nt,nt,nt
C=CCn1c(=O)c2ccccc2n2c(SCc3cc(=O)n4ccsc4n3)nnc12,3,0,6,-15*,1,1.1
O=C(c1n[nH]c(=O)c2ccccc12)N1CCN(c2ccccc2)CC1,6,1,-3,-20*,0.9,1.1
Cn1c(=O)c(NCCO)c2c3c(cccc31)C(=O)c1ccccc1-2,1,135*,9,92,0.8,1.2
O=C(Nc1ccn(-c2ccccc2)n1)NS(=O)(=O)c1ccccc1Cl,nt,nt,-2,nt,nt,nt
Cc1ccc(S(=O)(=O)/N=C2/C=C(C3C(=O)CC(C)(C)CC3=O)C(=O)c3ccccc32)cc1,nt,nt,nt,nt,nt,2.1*
SMILES,Ec RNAP inh,Hsp90 block,HePTP inhibitor,HER2 expr 66K,TNAP act DEA,MT1-MMP txn act
COC(=O)c1[nH]c2ccc(Br)cc2c1NC(=O)CN1CCN(C2CCCCC2)CC1,-1,-3,7,-21*,0.9,0.8
O=C1C(Cl)=C/C(=N\S(=O)(=O)c2ccc(Cl)cc2)C(Cl)=C1Cl,nt,nt,5,nt,nt,nt
COC(=O)c1c2nc3ccccc3sc-2cc(=O)c1N,nt,nt,68*,nt,nt,nt
CCNC(=O)CC1S/C(=N\N=C(/C)c2ccc([N+](=O)[O-])cc2)NC1=O (stereo unspecified),nt,nt,4,nt,nt,nt
O=c1[nH]c(SCc2ccccc2)nc2ccccc12,nt,nt,10,nt,nt,nt
O=C(Nc1ccc(Br)cc1C(=O)O)c1cccc(N2C(=O)c3ccccc3C2=O)c1,nt,nt,102*,nt,nt,nt
C=CCn1c2ccccc2c2nnc(SCC(=O)N=C3NC(=O)CS3)nc21,nt,nt,56*,nt,nt,nt
c1ccc(CSc2nc3ccccc3s2)nc1,nt,nt,-3,nt,nt,nt
COc1cccc(/C=C2\SC(=S)N(NC(=O)c3cccc([N+](=O)[O-])c3)C2=O)c1,nt,nt,-2,nt,nt,nt
COc1ccc(C(=O)Nc2ccc(Cl)c(-c3nc4ccccc4s3)c2)cc1[N+](=O)[O-],nt,nt,65*,nt,nt,nt
CCOP(=O)(c1ccc(N(C)C)cc1)C(O)c1c(Cl)cccc1Cl (stereo unspecified),6,-6,-8,-16*,1,1.2
O=C1NN(c2ccccc2)C(=O)/C1=C/c1cccn1-c1ccc([N+](=O)[O-])cc1,nt,nt,103*,nt,nt,nt
O=C(N/N=C/c1cccs1)c1cc(-c2ccc(Cl)cc2)n[nH]1,nt,nt,-5,nt,nt,nt
O=C1NC(=O)N(c2ccccc2)C(=O)/C1=C/c1cccc(O)c1,nt,nt,6,nt,nt,nt
Cc1ccc(Nc2nc(N)nc(CN3CCN(C)CC3)n2)cc1,21*,-4,9,82,0.9,1.4
CC(C)=CC1C=C(C)C(C)C(C(=O)O)C1C(=O)O (stereo unspecified),nt,nt,-7,nt,nt,nt
Cc1cc(N2C(=O)NC(=O)/C(=C\c3ccc([N+](=O)[O-])o3)C2=O)ccc1Br,nt,nt,104*,nt,nt,nt
CCOC(=O)C(Oc1cc2oc(=O)c3c(c2cc1Cl)CCCC3)c1ccccc1 (stereo unspecified),nt,nt,11,nt,nt,nt
CCc1nnc(NC(=O)c2ccc(S(=O)(=O)NCC(C)C)cc2)s1,3,-6,14,97,0.9,1
CCOc1ccc(N2C(=O)CC(NCc3ccc(Cl)cc3Cl)C2=O)cc1 (stereo unspecified),nt,nt,104*,nt,nt,nt
O=C(O)/C=C/c1cc(C(=O)O)c(/C=C/C(=O)O)cc1C(=O)O,nt,nt,26,nt,nt,nt
O=C(c1ccncc1)N1N=C(c2ccncc2)CC1(O)C(F)(F)F (stereo unspecified),nt,nt,2,nt,nt,nt
CCOc1ccccc1N1CCN(C(=O)c2cccc(F)c2)CC1,nt,nt,103*,nt,nt,nt
CS(=O)(=O)N(CC(=O)Nc1ccc2c(c1)OCO2)Cc1ccc(Cl)cc1,10,35,2,88,0.9,1.2
CCC1=NN(C(=O)c2ccc(OC)cc2)C(O)(c2ccncc2)C1 (stereo unspecified),nt,nt,104*,nt,nt,nt
CCOC(=O)c1c(NC(=O)/C=C/c2ccc(OC)c(Br)c2)sc(C(C)=O)c1C,nt,nt,2,nt,nt,nt
COc1cc(NC(=O)c2cc3sccc3n2C)cc(OC)c1,9,-5,7,59,0.9,2.1*
CC(=O)C(C(=O)c1ccccc1)C(=O)c1ccccc1,nt,nt,-1,nt,nt,nt
CCOc1ccc2nc(SCc3ccccn3)sc2c1,nt,nt,79*,nt,nt,nt
COc1ccc(/C=C/C(=O)Nc2ccc3nn(-c4ccc(F)cc4)nc3c2)cc1,nt,nt,57*,nt,nt,nt

# High-throughput results as filed in PubChem BioAssay.
